# Data from paper PMC7862700, “An all-to-all approach to the identification of sequence-specific readers for epigenetic DNA modifications on cytosine”.
# Experiments:
# Assay in all cases: DAPPL (digital affinity profiling via proximity ligation, sequencing); 10 mM Tris-HCl pH 7.5, 50 mM NaCl, 1 mM DTT, 4% glycerol, room temperature, 30 min; GST-TFs on glutathione beads, 16-mer random dsDNA library, 0.1% formaldehyde crosslink after washing; high values mean tight binding
# FEV = biological target: T1, FEV (Homo sapiens, UniProt Q99581 1-238); conditions: protein: recombinant; tags: N-terminal GST; dsDNA, one strand shown
# T1 sequence: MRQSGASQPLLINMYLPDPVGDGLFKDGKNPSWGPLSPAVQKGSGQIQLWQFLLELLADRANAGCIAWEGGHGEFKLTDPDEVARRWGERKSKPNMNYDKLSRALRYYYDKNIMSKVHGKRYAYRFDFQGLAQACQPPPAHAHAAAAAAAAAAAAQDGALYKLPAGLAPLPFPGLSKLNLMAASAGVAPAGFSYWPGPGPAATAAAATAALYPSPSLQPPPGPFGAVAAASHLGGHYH
# How it was run: (§1)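 Each value of binding signal is a hexamer's read frequency for a factor divided by the same hexamer's frequency in the tag-only sample. Barcoded, bead-captured GST fusions of human transcription factors made in yeast were pooled with that sample and incubated with 200 nmole of a random double-stranded 16-mer DNA library in Tris/NaCl/DTT/glycerol buffer at room temperature for 30 min. Washing, 0.1% formaldehyde crosslinking, proximity ligation, PCR and Illumina NextSeq500 sequencing followed.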
# ETV5 = ETV5 (Homo sapiens, UniProt P41161 1-510); conditions: protein: recombinant; tags: N-terminal GST; dsDNA, one strand shown
# How it was run: as §1
# HSF1 = HSF1 (Homo sapiens, UniProt Q00613 1-529); conditions: protein: recombinant; tags: N-terminal GST; chain copies: 3; dsDNA, one strand shown
# How it was run: as §1
# SPIC = biological target: T2, SPIC (Homo sapiens, UniProt Q8N5J4 1-248); conditions: protein: recombinant; tags: N-terminal GST; dsDNA, one strand shown
# T2 sequence: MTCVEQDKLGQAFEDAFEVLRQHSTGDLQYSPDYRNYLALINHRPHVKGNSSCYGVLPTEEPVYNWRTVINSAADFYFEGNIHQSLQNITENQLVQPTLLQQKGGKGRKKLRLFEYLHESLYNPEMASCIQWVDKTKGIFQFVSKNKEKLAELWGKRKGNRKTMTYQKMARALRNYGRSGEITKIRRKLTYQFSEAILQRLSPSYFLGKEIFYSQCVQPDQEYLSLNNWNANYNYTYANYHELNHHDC
# How it was run: as §1
# ELF4 = ELF4 (Homo sapiens, UniProt Q99607 1-663); conditions: protein: recombinant; tags: N-terminal GST; dsDNA, one strand shown
# How it was run: as §1
# ELK4 = biological target: T3, ELK4 (Homo sapiens, UniProt P28324-2 1-405); conditions: protein: recombinant; tags: N-terminal GST; dsDNA, one strand shown
# T3 sequence: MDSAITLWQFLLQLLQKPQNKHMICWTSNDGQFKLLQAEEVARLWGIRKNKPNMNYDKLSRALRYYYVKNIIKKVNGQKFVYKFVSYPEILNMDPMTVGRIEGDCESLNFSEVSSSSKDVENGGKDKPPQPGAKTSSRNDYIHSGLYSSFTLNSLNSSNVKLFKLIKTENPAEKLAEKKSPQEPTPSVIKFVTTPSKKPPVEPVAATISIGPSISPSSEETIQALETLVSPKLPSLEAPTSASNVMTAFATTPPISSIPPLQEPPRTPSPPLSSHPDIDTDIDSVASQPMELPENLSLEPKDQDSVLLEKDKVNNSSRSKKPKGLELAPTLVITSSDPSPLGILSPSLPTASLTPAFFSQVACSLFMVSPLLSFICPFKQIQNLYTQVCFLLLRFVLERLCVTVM
# How it was run: as §1
# ETV2 = biological target: T4, ETV2 (Homo sapiens, UniProt O00321 1-342); conditions: protein: recombinant; tags: N-terminal GST; dsDNA, one strand shown
# T4 sequence: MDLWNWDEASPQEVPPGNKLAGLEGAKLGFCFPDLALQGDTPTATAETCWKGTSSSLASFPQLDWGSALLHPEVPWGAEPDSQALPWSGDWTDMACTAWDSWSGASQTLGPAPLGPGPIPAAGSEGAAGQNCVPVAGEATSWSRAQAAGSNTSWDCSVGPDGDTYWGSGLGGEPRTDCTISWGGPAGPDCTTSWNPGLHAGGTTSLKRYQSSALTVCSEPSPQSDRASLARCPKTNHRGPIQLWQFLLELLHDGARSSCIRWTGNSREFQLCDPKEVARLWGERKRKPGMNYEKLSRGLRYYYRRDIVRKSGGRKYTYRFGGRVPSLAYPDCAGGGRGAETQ
# How it was run: as §1
# ELF3 = biological target: T5, ELF3 (Homo sapiens, UniProt P78545 1-371); conditions: protein: recombinant; tags: N-terminal GST; dsDNA, one strand shown
# T5 sequence: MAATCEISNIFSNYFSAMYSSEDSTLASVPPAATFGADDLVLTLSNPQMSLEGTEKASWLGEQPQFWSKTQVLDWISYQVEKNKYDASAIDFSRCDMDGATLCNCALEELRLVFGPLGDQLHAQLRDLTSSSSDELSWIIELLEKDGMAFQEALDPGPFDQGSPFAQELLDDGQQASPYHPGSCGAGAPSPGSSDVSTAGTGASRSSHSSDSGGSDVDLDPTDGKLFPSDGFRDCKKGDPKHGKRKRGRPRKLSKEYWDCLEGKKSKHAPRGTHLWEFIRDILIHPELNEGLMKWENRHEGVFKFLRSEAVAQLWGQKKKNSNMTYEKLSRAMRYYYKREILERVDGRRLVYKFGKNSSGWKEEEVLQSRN
# How it was run: as §1
# CRX = CRX (Homo sapiens, UniProt O43186 1-299); conditions: protein: recombinant; tags: N-terminal GST; dsDNA, one strand shown
# How it was run: as §1
# ETV1 = ETV1 (Homo sapiens, UniProt P50549 1-477); conditions: protein: recombinant; tags: N-terminal GST; dsDNA, one strand shown
# How it was run: as §1
# Chain of CRX (O43186 whole entry): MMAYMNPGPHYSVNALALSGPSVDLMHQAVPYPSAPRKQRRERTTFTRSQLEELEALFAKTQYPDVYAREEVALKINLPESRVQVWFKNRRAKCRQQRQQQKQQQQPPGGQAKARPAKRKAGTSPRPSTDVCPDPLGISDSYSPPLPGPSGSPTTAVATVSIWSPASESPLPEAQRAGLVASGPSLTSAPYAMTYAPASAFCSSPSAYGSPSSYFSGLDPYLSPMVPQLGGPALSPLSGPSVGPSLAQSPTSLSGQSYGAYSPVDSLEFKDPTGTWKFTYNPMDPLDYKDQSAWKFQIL
# Chain of HSF1 (Q00613 whole entry): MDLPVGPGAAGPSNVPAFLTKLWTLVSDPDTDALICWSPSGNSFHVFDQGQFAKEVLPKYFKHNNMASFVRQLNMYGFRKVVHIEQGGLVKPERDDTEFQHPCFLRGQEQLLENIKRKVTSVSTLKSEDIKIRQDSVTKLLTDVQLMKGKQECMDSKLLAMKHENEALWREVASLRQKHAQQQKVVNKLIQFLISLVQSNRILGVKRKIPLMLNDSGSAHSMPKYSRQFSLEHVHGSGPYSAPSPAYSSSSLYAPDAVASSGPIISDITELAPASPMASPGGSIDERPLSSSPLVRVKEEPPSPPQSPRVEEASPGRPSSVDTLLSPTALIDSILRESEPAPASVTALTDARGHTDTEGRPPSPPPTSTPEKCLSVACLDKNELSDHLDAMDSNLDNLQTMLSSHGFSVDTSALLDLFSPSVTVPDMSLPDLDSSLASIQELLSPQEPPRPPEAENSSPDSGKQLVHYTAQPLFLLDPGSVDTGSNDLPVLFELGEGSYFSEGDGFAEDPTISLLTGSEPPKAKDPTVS
# Chain of ETV1 (P50549 whole entry): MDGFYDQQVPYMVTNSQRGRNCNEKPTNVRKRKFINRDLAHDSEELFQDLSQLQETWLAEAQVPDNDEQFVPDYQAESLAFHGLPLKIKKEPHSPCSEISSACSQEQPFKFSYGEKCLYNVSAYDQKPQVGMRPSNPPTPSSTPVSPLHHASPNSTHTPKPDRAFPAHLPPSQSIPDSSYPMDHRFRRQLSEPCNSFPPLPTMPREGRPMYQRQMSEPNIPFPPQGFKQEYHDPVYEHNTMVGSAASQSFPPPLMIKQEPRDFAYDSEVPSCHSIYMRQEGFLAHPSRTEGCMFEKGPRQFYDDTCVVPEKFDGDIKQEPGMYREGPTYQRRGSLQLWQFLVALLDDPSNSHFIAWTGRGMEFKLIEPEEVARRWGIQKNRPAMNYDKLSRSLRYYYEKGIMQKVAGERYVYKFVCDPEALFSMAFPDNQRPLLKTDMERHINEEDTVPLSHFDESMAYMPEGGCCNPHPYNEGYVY
# Chain of ELF4 (Q99607 whole entry): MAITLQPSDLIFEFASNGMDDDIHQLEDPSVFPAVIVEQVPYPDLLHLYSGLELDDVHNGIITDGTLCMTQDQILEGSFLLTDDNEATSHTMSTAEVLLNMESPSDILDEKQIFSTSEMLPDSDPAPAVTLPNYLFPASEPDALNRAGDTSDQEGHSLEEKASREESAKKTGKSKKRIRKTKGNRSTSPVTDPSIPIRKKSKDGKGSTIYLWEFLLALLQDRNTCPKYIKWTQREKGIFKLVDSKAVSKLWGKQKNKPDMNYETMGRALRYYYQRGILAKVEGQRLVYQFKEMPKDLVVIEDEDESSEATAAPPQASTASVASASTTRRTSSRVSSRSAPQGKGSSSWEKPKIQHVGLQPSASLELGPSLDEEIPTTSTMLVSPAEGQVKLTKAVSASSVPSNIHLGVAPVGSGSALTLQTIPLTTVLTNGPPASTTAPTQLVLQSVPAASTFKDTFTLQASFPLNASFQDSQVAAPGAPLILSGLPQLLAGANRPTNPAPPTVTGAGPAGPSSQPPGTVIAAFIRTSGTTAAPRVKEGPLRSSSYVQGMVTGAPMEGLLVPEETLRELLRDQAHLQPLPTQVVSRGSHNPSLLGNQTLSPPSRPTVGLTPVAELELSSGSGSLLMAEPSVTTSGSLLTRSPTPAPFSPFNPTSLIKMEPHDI
# Chain of ETV5 (P41161 whole entry): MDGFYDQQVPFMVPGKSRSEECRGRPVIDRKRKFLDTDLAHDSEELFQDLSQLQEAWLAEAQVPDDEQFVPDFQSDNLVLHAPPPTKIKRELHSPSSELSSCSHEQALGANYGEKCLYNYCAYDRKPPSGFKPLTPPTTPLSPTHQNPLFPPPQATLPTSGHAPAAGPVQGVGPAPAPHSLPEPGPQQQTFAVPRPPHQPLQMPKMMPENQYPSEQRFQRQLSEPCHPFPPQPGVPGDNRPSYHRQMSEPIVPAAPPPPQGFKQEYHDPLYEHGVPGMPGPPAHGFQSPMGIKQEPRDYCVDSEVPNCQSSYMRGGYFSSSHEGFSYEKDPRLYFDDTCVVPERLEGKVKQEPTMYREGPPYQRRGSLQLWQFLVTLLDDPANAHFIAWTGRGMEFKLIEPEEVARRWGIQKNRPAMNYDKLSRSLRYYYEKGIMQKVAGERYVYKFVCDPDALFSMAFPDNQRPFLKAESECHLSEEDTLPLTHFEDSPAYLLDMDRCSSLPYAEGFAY
Sequence,binding signal (FEV),binding signal (ETV5),binding signal (HSF1),binding signal (SPIC),binding signal (ELF4),binding signal (ELK4),binding signal (ETV2),binding signal (ELF3),binding signal (CRX),binding signal (ETV1)
AATATG,"1.12 fold enrichment (6-mer frequency, TF over GST control)","1.2 fold enrichment (6-mer frequency, TF over GST control)","1.12 fold enrichment (6-mer frequency, TF over GST control)","1.28 fold enrichment (6-mer frequency, TF over GST control)","1.16 fold enrichment (6-mer frequency, TF over GST control)","1.18 fold enrichment (6-mer frequency, TF over GST control)","1.07 fold enrichment (6-mer frequency, TF over GST control)","1.21 fold enrichment (6-mer frequency, TF over GST control)","1.1 fold enrichment (6-mer frequency, TF over GST control)","1.13 fold enrichment (6-mer frequency, TF over GST control)"
TAACTG,"1.28 fold enrichment (6-mer frequency, TF over GST control)","1.22 fold enrichment (6-mer frequency, TF over GST control)","1.25 fold enrichment (6-mer frequency, TF over GST control)","1.42 fold enrichment (6-mer frequency, TF over GST control)","1.19 fold enrichment (6-mer frequency, TF over GST control)","1.23 fold enrichment (6-mer frequency, TF over GST control)","1.31 fold enrichment (6-mer frequency, TF over GST control)","1.47 fold enrichment (6-mer frequency, TF over GST control)","1.5 fold enrichment (6-mer frequency, TF over GST control)","1.09 fold enrichment (6-mer frequency, TF over GST control)"
ACTATA,"1.29 fold enrichment (6-mer frequency, TF over GST control)","1.33 fold enrichment (6-mer frequency, TF over GST control)","1.26 fold enrichment (6-mer frequency, TF over GST control)","1.26 fold enrichment (6-mer frequency, TF over GST control)","1.3 fold enrichment (6-mer frequency, TF over GST control)","1.42 fold enrichment (6-mer frequency, TF over GST control)","1.3 fold enrichment (6-mer frequency, TF over GST control)","1.38 fold enrichment (6-mer frequency, TF over GST control)","1.4 fold enrichment (6-mer frequency, TF over GST control)","1.26 fold enrichment (6-mer frequency, TF over GST control)"
ATATCC,"5.87 fold enrichment (6-mer frequency, TF over GST control)","2.97 fold enrichment (6-mer frequency, TF over GST control)","1.31 fold enrichment (6-mer frequency, TF over GST control)","2.59 fold enrichment (6-mer frequency, TF over GST control)","2.27 fold enrichment (6-mer frequency, TF over GST control)","2.39 fold enrichment (6-mer frequency, TF over GST control)","2.7 fold enrichment (6-mer frequency, TF over GST control)","2.77 fold enrichment (6-mer frequency, TF over GST control)","1.58 fold enrichment (6-mer frequency, TF over GST control)","2.72 fold enrichment (6-mer frequency, TF over GST control)"
ATCTGC,"1.41 fold enrichment (6-mer frequency, TF over GST control)","1.46 fold enrichment (6-mer frequency, TF over GST control)","1.44 fold enrichment (6-mer frequency, TF over GST control)","1.46 fold enrichment (6-mer frequency, TF over GST control)","1.44 fold enrichment (6-mer frequency, TF over GST control)","1.5 fold enrichment (6-mer frequency, TF over GST control)","1.44 fold enrichment (6-mer frequency, TF over GST control)","1.14 fold enrichment (6-mer frequency, TF over GST control)","1.67 fold enrichment (6-mer frequency, TF over GST control)","1.36 fold enrichment (6-mer frequency, TF over GST control)"
CTTCCG,"10.5 fold enrichment (6-mer frequency, TF over GST control)","8.45 fold enrichment (6-mer frequency, TF over GST control)","1.57 fold enrichment (6-mer frequency, TF over GST control)","7.54 fold enrichment (6-mer frequency, TF over GST control)","7.4 fold enrichment (6-mer frequency, TF over GST control)","6.22 fold enrichment (6-mer frequency, TF over GST control)","7.7 fold enrichment (6-mer frequency, TF over GST control)","6.78 fold enrichment (6-mer frequency, TF over GST control)","1.27 fold enrichment (6-mer frequency, TF over GST control)","7.97 fold enrichment (6-mer frequency, TF over GST control)"
CCAACT,"1.27 fold enrichment (6-mer frequency, TF over GST control)","1.16 fold enrichment (6-mer frequency, TF over GST control)","1.02 fold enrichment (6-mer frequency, TF over GST control)","1.4 fold enrichment (6-mer frequency, TF over GST control)","1.29 fold enrichment (6-mer frequency, TF over GST control)","1.27 fold enrichment (6-mer frequency, TF over GST control)","1.11 fold enrichment (6-mer frequency, TF over GST control)","1.21 fold enrichment (6-mer frequency, TF over GST control)","1.01 fold enrichment (6-mer frequency, TF over GST control)","1.21 fold enrichment (6-mer frequency, TF over GST control)"
